In PubChem BioAssay AID687012 (National Center for Advancing Translational Sciences (NCATS), 2013) one finds outcome data, which are given here for 1 molecule.

The source made the active and inactive calls.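 The calls were made as follows: active = significant rise in the time treated SMA model mouse pups take to turn upright when laid on their backs; inactive = no significant rise in righting time.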

A short description of this experiment: Extended Characterization of SMN2 Inhibitors: Righting Time Studies. The following applies: SMNdelta7 SMA mice, 50 mg/kg ip. An excerpt:
Spinal muscular atrophy (SMA) is caused by insufficient levels of the survival motor neuron protein SMN. The SMN locus on chromosome 5q13 contains two inverted copies of SMN called SMN1 and SMN2 which are 99% identical at the amino acid level. SMN1 is a fully functional protein and SMN2 skips exon 7 90% of the time. Skipping of exon 7 produces non-functional protein product. 10% of the SMN2 protein includes exon 7 and is fully functional. In the SMA disease state, mutations in the SMN1 locus are the cause of the disease state. Because only 10% of SMN2 is of the fully functional form, it is not sufficient to overcome the deficiency produced by the loss of the SMN1 product. A therapy that either increase the amount of SMN2 product made or to increase the inclusion of exon 7 has been proposed for the treatment of SMA. We have previously filed a probe report and have now done further SAR and further characterized the resulting compounds in mice studies. Here we tested the new compound to see if there was an improval in righting time when administered to SMNdelta7 SMA mice. NIH Chemical Genomics Center [NCGC] NIH Molecular Libraries Probe Production centers Network [MLPCN] MLPCN Grant: R03 MH084179 Assay Submitter (PI): Elliot Androphy […]
Consider `O=C(O)C1CCN(c2ncc(-c3ccc4c(c3)OCCCO4)s2)CC1`, for which the outcome is “active; yes”.
